Data reported in PubChem BioAssay (EPA / NIEHS).
Several values for one entry are separate records, joined by “and”; a condition that tells them apart may be missing. Equal values may be shown once. Some compounds were tested as several samples or in several runs, with calls that do not always agree. Activity calls are given as the source filed them. The calls were made as follows: active = hit-call score of the fitted dose curve at least 0.9, where 1 is the maximum; inactive = score below 0.9.

What follows are molecules tested on Interleukin-1 alpha (IL1a), IL1A (gene 3552) (assay: BSK_IMphg_IL1a: BioMAP Diversity Plus: IMphg Assay for Interleukin-1 alpha (IL1a) Biomarker Activity (AID 2284290)). Conditions: primary human endothelial cells with macrophages.
Procedure: BSK_IMphg is a cell-based, multiplexed-readout assay that uses venular endothelial cells and macrophages, a human vascular primary cell, with measurements taken at 24 hours after chemical dosing in a microplate: 96-well plate.BSK_IMphg_IL1a is an assay component measured in the BSK_IMphg assay. It measures IL-1a antibody related to regulation of gene expression using ELISA technology.Data from the assay component BSK_IMphg_IL1a was analyzed at the endpoint, BSK_IMphg_IL1a, in the positive analysis fitting direction relative to DMSO as the negative control and baseline of activity. Using a type of binding reporter, gain or loss-of-signal activity can be used to understand protein changes. To generalize the intended target to other relatable targets, this assay endpoint is annotated to the 'cytokine' intended target family, where the subfamily is 'interleukins'.
The levels of cell surface (or secreted, indicated by the prefix "s") biomarker endpoints were measured by ELISA. Overt cytotoxicity to cells in confluent adherent cultures (all systems other than the BT system) was assessed by measuring total protein levels using sulforhodamine B (SRB) staining in parallel cultures at the time of biomarker measurements, indicated as SRB endpoints. For proliferation assays for adherent cell types, individual cell types are cultured at sub-confluence and relative cell numbers quantified by SRB staining at time points optimized for each system (48 h: 3C and CASM3C systems; 72 h: BT and HDF3CGF systems; 96 h: SAg system). SRB was performed by staining cells with 0.1% SRB after fixation with 10% TCA and reading wells at 560 nm.Viability and proliferation of PBMC (T cells) was quantified by Alamar Blue reduction for the SAg and BT systems. For PBMC viability (referred to as PBMC Cytotoxicity within the assay endpoint names), cells were plated (75,000/well in a 96-well plate) and then chemical samples added for 1 h before addition of activators, SEB and TSST-1 (20 ng/mL final concentration each). Cells were incubated for 90 h. Then, Alamar Blue (20 uL/well) (Invitrogen, Cat DAL1100) was added for 6 h, and the plates were read with a fluorescence microplate reader at 546/580 nm (excitation/emission). For PBMC proliferation, cells were plated and activated as above but incubated for only 16 h prior to addition of Alamar Blue. Plates were read after 6 h.

SMILES | outcome | AC50
NC(=O)C(F)(F)C(F)(F)C(F)(F)C(F)F | inactive | –
OC(O)C(F)(F)C(F)(F)F | inactive | –
O=C(O)C(F)(F)C(F)(F)C(F)(F)OC(F)(F)F | inactive | –
O=S(=O)(OCC(F)(F)F)C(F)(F)C(F)(F)C(F)(F)C(F)(F)F | inactive | –
NS(=O)(=O)C(F)(F)C(F)(F)C(F)(F)C(F)(F)C(F)(F)C(F)(F)F | inactive | 6.98 µM (active)
OCCCCC(F)(F)C(F)(F)C(F)(F)C(F)(F)F | inactive | –
O=C(O)CCC(F)(F)C(F)(F)C(F)(F)C(F)(F)C(F)(F)C(F)(F)C(F)(F)F | inactive | –
O=C(O)C(F)(F)OC(F)(F)C(F)(F)OC(F)(F)C(F)(F)OC(F)(F)F | inactive | –
NC(=O)C(F)(F)C(F)(F)C(F)(F)C(F)(F)C(N)=O | inactive | –
NCC(F)(F)C(F)(F)C(F)(F)C(F)(F)C(F)(F)C(F)(F)F | inactive | –
CCN(CCO)S(=O)(=O)C(F)(F)C(F)(F)C(F)(F)C(F)(F)C(F)(F)C(F)(F)C(F)(F)C(F)(F)F | inactive | –
CCOC(=O)CC(=O)C(F)(F)C(F)(F)F | inactive | –
OCC(O)CC(F)(F)C(F)(F)C(F)(F)C(F)(F)F (stereo not given) | inactive | –
OCC(O)CC(F)(F)C(F)(F)C(F)(F)C(F)(F)C(F)(F)C(F)(F)C(F)(F)C(F)(F)F (stereo not given) | inactive | –
O=S(=O)(Cl)C(F)(F)C(F)(F)C(F)(F)C(F)(F)C(F)(F)C(F)(F)C(F)(F)C(F)(F)F | inactive | –
O=C(O)C(F)(F)C(F)(F)C(F)(F)OC(F)(C(F)(F)F)C(F)(F)F | inactive | –
O=C(Cl)C(F)(F)C(F)(F)C(F)(F)C(F)(F)C(F)(F)C(F)(F)F | inactive | –
O=C(O)C(F)(F)C(F)(F)C(F)(F)C(F)(F)C(F)(F)C(F)(F)C(F)F | inactive | –
C[Si](Cl)(Cl)CCC(F)(F)C(F)(F)C(F)(F)C(F)(F)C(F)(F)C(F)(F)F | inactive | –

SMILES | outcome | AC50
O=S(=O)(O)CCC(F)(F)C(F)(F)C(F)(F)C(F)(F)F | inactive | –
NCC(F)(F)C(F)(F)C(F)(F)C(F)(F)C(F)(F)C(F)(F)C(F)(F)C(F)(F)F | inactive | –
C=CC(=O)OCC(F)(F)C(F)(F)C(F)(F)COC(=O)C=C | inactive | 45 µM (active)
O=C(F)C1(F)C(F)(F)C(F)(F)C(F)(F)C(F)(F)C1(F)F | inactive | –
OCC(F)(F)C(F)(F)C(F)(F)CO | inactive | –
NC(=O)C(F)(F)C(F)(F)C(F)(F)F | inactive | –
CN(C(=O)C(F)(F)C(F)(F)C(F)(F)F)[Si](C)(C)C | inactive | –
NC(=O)C(F)(F)C(F)(F)C(F)(F)C(F)(F)C(F)(F)C(F)(F)C(F)(F)F | inactive | –
O=S(=O)(O)CCC(F)(F)C(F)(F)C(F)(F)C(F)(F)C(F)(F)C(F)(F)C(F)(F)C(F)(F)F | inactive | –
O=C(Cl)C(F)(F)C(F)(F)C(F)(F)C(F)(F)C(F)(F)C(F)(F)C(F)(F)F | inactive | –
CO[Si](C)(CCC(F)(F)C(F)(F)C(F)(F)C(F)(F)C(F)(F)C(F)(F)F)OC | inactive | –
FC(F)(F)C(F)(F)C(F)(F)C(F)(F)C(F)(F)C(F)(F)CC[Si](Cl)(Cl)Cl | inactive | –
COC(F)(C(F)F)C(F)(F)F (stereo not given) | inactive | –
NC(O)(C(F)(F)F)C(F)(F)F | inactive | –
C=CC(=O)OCC(F)(F)C(F)(F)C(F)(F)C(F)(F)C(F)(F)C(F)(F)C(F)(F)C(F)F | inactive | –
CNS(=O)(=O)C(F)(F)C(F)(F)C(F)(F)C(F)(F)C(F)(F)C(F)(F)C(F)(F)C(F)(F)F | – | 6.58 µM (active) and 9.9 µM (active)
FC(F)(F)C(F)(F)C(F)(F)CC1CO1 (stereo not given) | inactive | –
OCC(F)(F)C(F)(F)C(F)(F)C(F)(F)C(F)(F)C(F)(F)CO | inactive | –
C=C(C)C(=O)OCC(F)(F)C(F)(F)C(F)(F)C(F)F | inactive | –
